Most compounds without a hit are left out; they make up all but 1.5% or so of the library.
NALP1 inh – blocks the NALP1 inflammasome reconstituted in yeast | S. cerevisiae NALP1/ASC/caspase-1 growth, X-gal OD620, 72 h | 280,000 tested, 0.61% active | inhibition, % at 10 µM; in the data active = inhibition mostly above about 24%, no sharp cut-off; inactive = mostly below about 32%
Efflux pump mplx – antifungal efflux pump inhibition, Nile Red retention. S. cerevisiae Candida pump triplex. inhibition, % at 10 µM. 330,000 tested, 0.44% active. AID 485275;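 active = plate passing quality check with inhibition over a set limit, or well fluorescence over plate mean plus 4 SD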;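 note: Nile Red retained in pooled yeast measured as flow cytometry median fluorescence; 0% = buffer negative control and 100% = Enniatin B positive control; higher means more Nile Red kept so more efflux inhibition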
PolyA inh – yeast polyadenylation inhibition | S. cerevisiae SKY197-pL101 polyadenylation reporter, beta-gal luminescence; efflux-impaired pdr1/pdr3 knockout yeast; score 100 = 6 SD above DMSO | activity score, % at 12 µM | 300,000 tested, 0.02% active | AID 1875;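 active = lowest replicate activity score at least 50, where 100 means six control SD above control mean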;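 note: yeast exposed to compound for 9 h at 30 °C; higher score means more reporter readthrough which indicates perturbed polyadenylation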
NLRP3 yeast inh – NALP3 inhibition in yeast. inhibition, % at 10 µM. Yeast reconstituted NLRP3/ASC/caspase-1, beta-gal luminescence, 24 h. 330,000 tested, 0.39% active;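 active = inhibition of 50% or more; inactive = inhibition below 50%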;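 note: plate controls were induced DMSO wells for no effect and uninduced yeast grown without galactose for full effect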
GASC-1 inh – human JMJD2C demethylase inhibition; GST-JMJD2C(1-420) H3K9me3 demethylation, DELFIA europium; 330,000 tested, 0.069% active; inhibition, % at 2.35 µM;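 active = more than half of a compound's replicate wells show inhibition beyond 50%, single wells judged on their own value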;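 note: signal counts dimethyl H3K9 product captured on neutravidin plate; 0% = median of DMSO wells and 100% = 0.3 times that DMSO median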
HDAC3 inhib – blocks human histone deacetylase 3. O15379. inhibition, % at 8.3 µM. 320,000 tested, 0.15% active. AID 2718. recombinant HDAC3, fluorogenic peptide/trypsin coupled, fluorescence; in the data active = inhibition above about 26%, passing the limit was not always enough
Target sequence (O15379 whole entry, looked up): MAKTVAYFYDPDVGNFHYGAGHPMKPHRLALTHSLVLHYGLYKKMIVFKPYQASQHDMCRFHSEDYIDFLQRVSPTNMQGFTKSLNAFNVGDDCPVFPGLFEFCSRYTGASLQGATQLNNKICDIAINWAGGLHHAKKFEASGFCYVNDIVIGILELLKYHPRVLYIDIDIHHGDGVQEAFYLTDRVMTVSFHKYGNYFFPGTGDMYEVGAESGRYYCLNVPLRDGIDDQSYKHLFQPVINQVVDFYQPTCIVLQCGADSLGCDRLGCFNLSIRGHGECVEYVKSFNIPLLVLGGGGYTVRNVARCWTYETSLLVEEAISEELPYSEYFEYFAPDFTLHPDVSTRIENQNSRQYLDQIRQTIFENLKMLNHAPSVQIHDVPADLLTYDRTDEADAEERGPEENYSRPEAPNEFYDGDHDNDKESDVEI
* hit, by the source's call.

Screening CC1(C)CC(=O)C2=C(C1)NC(=S)C(C#N)C21CCCCC1 (centres undefined) returned Efflux pump mplx -0.1, PolyA inh -8.4, NLRP3 yeast inh 13.8, GASC-1 inh 3.6 and HDAC3 inhib 39.4*.
Cc1c(CCOC(=O)CC23CC4CC(CC(C4)C2)C3)sc[n+]1CC(=O)c1ccccc1 was read as NALP1 inh 34.7*, Efflux pump mplx 0.1, PolyA inh -18.4, NLRP3 yeast inh -3.7, GASC-1 inh -20.2 and HDAC3 inhib 5.6.
`Cc1nn(C)c(C)c1NC(=O)CN1CCC(O)(c2ccc3c(c2)OCO3)CC1` gave NALP1 inh 30.6*, Efflux pump mplx -0.2, PolyA inh -15.6, NLRP3 yeast inh 4.0, GASC-1 inh -1.9 and HDAC3 inhib 3.1.
For COc1ccc(OC)c(NS(=O)(=O)Cc2ccccc2)c1 the results were NALP1 inh 42.0*, Efflux pump mplx 0.3, PolyA inh 13.4, NLRP3 yeast inh 8.9, GASC-1 inh 1.1 and HDAC3 inhib -2.2.
Screening COc1ccc(C(O)C(CN2CCOCC2)c2ccccc2)cc1F (centres undefined) returned NALP1 inh 16.8, Efflux pump mplx 0.0, PolyA inh -4.9, NLRP3 yeast inh 13.5, GASC-1 inh -2.3 and HDAC3 inhib 2.8.
Cc1onc(-c2ccccc2Cl)c1C(=O)N1CCCCC1 was read as NALP1 inh 8.5, Efflux pump mplx 0.1, PolyA inh -5.9, NLRP3 yeast inh 11.0, GASC-1 inh -9.6 and HDAC3 inhib 7.8.
Screening COc1ccc(S(=O)(=O)Oc2ccccc2C(N)=O)cc1 returned NLRP3 yeast inh 12.2.
Cc1cc(/C=C2/NC(=O)N(Cc3ccccc3F)C2=O)c(C)n1-c1ccccn1 was read as NALP1 inh 10.4, Efflux pump mplx 0.0, PolyA inh -1.7, NLRP3 yeast inh -18.7, GASC-1 inh 11.9 and HDAC3 inhib 44.1*.
For Cn1cc(C=O)c2cc(F)ccc21 the results were NALP1 inh 10.5, Efflux pump mplx 0.1, PolyA inh 1.0, NLRP3 yeast inh 15.7, GASC-1 inh -4.5 and HDAC3 inhib 1.0.
For CCCc1cc(=O)[nH]c(SCC(=O)N(CC)c2c(N)n(Cc3ccccc3)c(=O)[nH]c2=O)n1 the results were Efflux pump mplx -0.1, PolyA inh -1.8, NLRP3 yeast inh 16.0, GASC-1 inh -3.3 and HDAC3 inhib 0.8.
`CC(NCC(O)COC1CCC(C(C)(C)C)CC1)c1ccccc1` (centres undefined) gave NALP1 inh 25.2*, Efflux pump mplx 0.1, PolyA inh -50.9, NLRP3 yeast inh 32.2, GASC-1 inh -5.1 and HDAC3 inhib -17.0.
For CCCCn1nc(C(=O)NCc2ccccc2CN2CCCC2)c2ccccc2c1=O the results were Efflux pump mplx 0.1, NLRP3 yeast inh 16.2, GASC-1 inh 2.0 and HDAC3 inhib 3.8.
`Cc1ccc(OCCC(=O)OC(C)C(=O)Nc2c(C)n(C)n(-c3ccccc3)c2=O)cc1` (centres undefined) gave Efflux pump mplx 0.1, PolyA inh -5.9, NLRP3 yeast inh 22.6, GASC-1 inh -1.0 and HDAC3 inhib -8.5.
`Cn1cnnc1Sc1nc([N+](=O)[O-])nn1C` gave NALP1 inh -25.1, Efflux pump mplx -0.1, PolyA inh 5.2, NLRP3 yeast inh 3.4, GASC-1 inh 11.0 and HDAC3 inhib -0.6.
For CCC(C)NC(=O)c1ccc(Cl)c(S(=O)(=O)Nc2ccccc2N2CCOCC2)c1 (centres undefined) the results were Efflux pump mplx -0.1, NLRP3 yeast inh 8.7, GASC-1 inh 2.3 and HDAC3 inhib -2.6.
CC1CC(C)CN(c2ccc([N+](=O)[O-])nc2)C1 (centres undefined) was read as NALP1 inh -1.0, Efflux pump mplx 0.1, PolyA inh -15.8, NLRP3 yeast inh -0.7, GASC-1 inh -3.7 and HDAC3 inhib 8.8.
CNC(=O)CSCc1cnn(-c2ccccc2)c1-n1cccc1 was read as NALP1 inh 41.2*, Efflux pump mplx -0.1, PolyA inh -14.6, NLRP3 yeast inh 8.1, GASC-1 inh 2.4 and HDAC3 inhib 2.8.
Screening O=C1c2ccc([N+](=O)[O-])cc2C(=O)N1Cc1cccnc1 returned NALP1 inh -8.1, Efflux pump mplx -0.1, PolyA inh -2.7, NLRP3 yeast inh 20.5, GASC-1 inh 52.5* and HDAC3 inhib -1.3.
`O=C(Nc1ccc(Oc2cccnc2)cc1)C1CCN(Cc2ccccc2)CC1` gave NALP1 inh 11.8, Efflux pump mplx -0.2, PolyA inh 7.1, NLRP3 yeast inh 25.8, GASC-1 inh 2.0 and HDAC3 inhib -5.9.
